Hits are enriched below; roughly 2.8% of the tested compounds scored in any of these assays.
PAFAH2 inh = inhibitors of human PAFAH2; Q99487; recombinant PAFAH2, FP-rhodamine activity probe, fluorescence polarization; inhibition, % at 3.39 µM; 340,000 compounds, 0.99% hits; AID 492956;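 active = inhibition above the mean over all tested compounds plus 3 SD, cut at about 30% in these data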;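 note: inhibitors block probe labeling of enzyme so polarization drops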
pPAFAH FP inh = pPAFAH (human) enzyme inhibition; recombinant pPAFAH, FP-rhodamine probe fluorescence polarization; inhibition, % at 3.39 µM; 330,000 compounds, 1.5% hits; AID 463082;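 active = inhibition above the mean inhibition across the screen plus 3 SD, cut at about 25% in these data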;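 note: inhibitors block binding of the rhodamine activity-based probe so polarization drops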
Fam108B counter = Fam108B inhibition, counter-screen for RBBP9 inhibitors. 300,000 compounds, 0.33% hits. recombinant Fam108B, FP-Rh probe fluorescence polarization. inhibition, % at 9.51 µM. AID 1947;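 active = inhibition above the screen mean inhibition plus 3 SD, computed separately per campaign, cut at about 18% in these data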;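 note: inhibitors lower polarization as less probe binds the enzyme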
PME-1 inh = PME-1 (human) inhibition | recombinant PME-1, FP-Rh probe fluorescence polarization | inhibition, % at 5.9 µM | 320,000 compounds, 0.53% hits | AID 2130;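 active = inhibition above the campaign mean of all compounds plus 3 SD, cut at about 26% in these data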;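 note: competitive labeling of PME-1 active site by serine hydrolase directed probe; inhibitors block probe labeling so polarization falls and inhibition rises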
Target sequence (Q9Y570 whole entry, looked up): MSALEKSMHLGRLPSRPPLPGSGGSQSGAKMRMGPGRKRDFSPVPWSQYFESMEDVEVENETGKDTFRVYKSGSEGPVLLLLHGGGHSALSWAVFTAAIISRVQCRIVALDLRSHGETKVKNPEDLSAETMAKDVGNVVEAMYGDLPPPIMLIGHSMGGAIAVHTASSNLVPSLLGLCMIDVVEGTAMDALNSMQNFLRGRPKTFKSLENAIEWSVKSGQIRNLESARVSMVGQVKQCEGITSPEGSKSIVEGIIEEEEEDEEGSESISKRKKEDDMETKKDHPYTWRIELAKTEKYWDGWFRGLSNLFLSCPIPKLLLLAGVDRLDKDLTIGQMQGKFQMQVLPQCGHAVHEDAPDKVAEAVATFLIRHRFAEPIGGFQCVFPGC
PAFAH1B2 inh = blocks human PAF acetylhydrolase 1b catalytic subunit 2; inhibition, % at 3.39 µM; 340,000 compounds, 1.2% hits; recombinant PAFAH1B2, FP-rhodamine activity probe, fluorescence polarization; P68402;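 active = inhibition above the mean of all tested compounds plus 3 SD, cut at about 24% in these data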
Target sequence (P68402 whole entry, looked up): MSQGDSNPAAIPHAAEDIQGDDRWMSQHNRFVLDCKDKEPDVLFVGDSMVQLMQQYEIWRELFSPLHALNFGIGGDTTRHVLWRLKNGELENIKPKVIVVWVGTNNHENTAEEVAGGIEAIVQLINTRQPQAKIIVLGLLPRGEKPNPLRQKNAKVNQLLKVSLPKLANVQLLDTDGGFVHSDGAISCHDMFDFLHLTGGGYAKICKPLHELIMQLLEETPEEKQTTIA
PAFAH1B3 inh = PAFAH1B3 (human) inhibition; recombinant PAFAH1B3, FP-rhodamine probe, fluorescence polarization; inhibition, % at 3.39 µM; 340,000 compounds, 0.28% hits;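 active = inhibition above the screen-wide average of all tested compounds plus 3 SD, cut at about 25% in these data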
Fam108b inh conf = confirmation of mouse Fam108b serine hydrolase inhibitors; shares compounds with Fam108B counter; inhibition, % at 9.51 µM; 930 compounds, 44% hits; recombinant Fam108b, FP-Rh probe fluorescence polarization;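 active = inhibition above a limit from the primary screen, the mean over all compounds plus 3 SD, cut at about 19% in these data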;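 note: inhibitors free the probe so polarization falls as inhibition rises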
pPAFAH confirm = pPAFAH (human) inhibition, confirmed; inhibition, % at 3.39 µM; recombinant pPAFAH, FP-Rh probe fluorescence polarization; 2,300 compounds, 72% hits; shares compounds with pPAFAH FP inh;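 active = mean inhibition of the triplicate above the hit cutoff set for the earlier primary screen, cut at about 25% in these data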
Hits are given with their value.

Results for Oc1c(Br)cc(C=Nc2ccc3nc(-c4ccccc4)[nH]c3c2)c(O)c1Br ?
pPAFAH FP inh: 44; Fam108B counter: 33; PME-1 inh: 35; Fam108b inh conf: inactive; pPAFAH confirm: 35

What do the screens show for `Cc1ccc(S(=O)(=O)N2CCOCC2)cc1C(=O)OCC(=O)c1ccc[nH]1`?
PAFAH2 inh: inactive; pPAFAH FP inh: inactive; PME-1 inh: inactive; PAFAH1B2 inh: inactive; PAFAH1B3 inh: inactive

Results for O=[N+]([O-])c1cc(/C=N/Nc2nc3ccccc3[nH]2)c(O)cc1O ?
pPAFAH FP inh: 40.3; Fam108B counter: 19.2; PME-1 inh: inactive; Fam108b inh conf: inactive; pPAFAH confirm: 34.5

How did O=C(c1ccc(Cl)c(S(=O)(=O)NCc2ccco2)c1)N1CCN(c2ccc(F)cc2)CC1 do in these assays?
PAFAH2 inh: inactive; pPAFAH FP inh: inactive; Fam108B counter: inactive; PME-1 inh: inactive; PAFAH1B2 inh: inactive; PAFAH1B3 inh: inactive

What do the screens show for `CC1=CN2C(=N)/C(=C/c3ccc([N+](=O)[O-])o3)C(=O)N=C2S1`?
PAFAH2 inh: inactive; pPAFAH FP inh: 43.7; Fam108B counter: 19.5; PME-1 inh: 33.0; PAFAH1B2 inh: inactive; PAFAH1B3 inh: inactive; Fam108b inh conf: inactive; pPAFAH confirm: 29.6

How did CCSc1ccccc1C(=O)NCc1ccc2c(c1)OCO2 do in these assays?
PAFAH2 inh: inactive; pPAFAH FP inh: inactive; Fam108B counter: inactive; PME-1 inh: inactive; PAFAH1B2 inh: inactive; PAFAH1B3 inh: inactive

What do the screens show for `N#CCCN(CCC#N)C(=O)C1c2ccccc2Oc2ccccc21`?
PAFAH2 inh: inactive; pPAFAH FP inh: 65.2; Fam108B counter: 66.9; PME-1 inh: 84.0; PAFAH1B2 inh: inactive; PAFAH1B3 inh: inactive; Fam108b inh conf: inactive; pPAFAH confirm: inactive

How did COc1ccc(C(CNC(=O)c2cc(S(=O)(=O)N3CCN(c4ccccc4)CC3)ccc2Cl)N(C)C)cc1 (configuration not stated) do in these assays?
PAFAH2 inh: inactive; pPAFAH FP inh: inactive; PAFAH1B2 inh: inactive; PAFAH1B3 inh: inactive

How did COc1cccc(/C=N/Nc2ccc([N+](=O)[O-])cn2)c1O do in these assays?
PAFAH2 inh: inactive; pPAFAH FP inh: 48; Fam108B counter: 51; PME-1 inh: 75; PAFAH1B2 inh: inactive; PAFAH1B3 inh: inactive; Fam108b inh conf: inactive; pPAFAH confirm: inactive

What do the screens show for `N#C/C(=C\c1ccc2c(c1)OCCO2)C(=O)Nc1ccc(C(=O)O)cc1`?
PAFAH2 inh: inactive; pPAFAH FP inh: inactive; Fam108B counter: inactive; PME-1 inh: inactive; PAFAH1B2 inh: inactive; PAFAH1B3 inh: inactive

How did CCOc1ccccc1N1C(=O)CN(Cc2ccc(OC)c(OC)c2)C1=S do in these assays?
PAFAH2 inh: inactive; pPAFAH FP inh: inactive; Fam108B counter: inactive; PME-1 inh: inactive; PAFAH1B2 inh: inactive; PAFAH1B3 inh: inactive

Results for NC(=O)COC(=O)c1cccc(NS(=O)(=O)/C=C/c2ccccc2)c1 ?
PAFAH2 inh: inactive; pPAFAH FP inh: inactive; Fam108B counter: inactive; PME-1 inh: inactive; PAFAH1B2 inh: inactive; PAFAH1B3 inh: inactive

What do the screens show for `CCCCC[C@H](O)/C=C/C1C(=O)C=C[C@H]1C/C=C\CCCC(=O)OC` (some centres not stated)?
PAFAH2 inh: inactive; PAFAH1B2 inh: inactive; PAFAH1B3 inh: inactive

What do the screens show for `O=C(O)COc1ccccc1/C=N/Nc1ccc(S(=O)(=O)Nc2ccc(Cl)cc2)cc1[N+](=O)[O-]`?
PAFAH2 inh: inactive; pPAFAH FP inh: 65; Fam108B counter: 18; PME-1 inh: 50; PAFAH1B2 inh: 47; PAFAH1B3 inh: inactive; Fam108b inh conf: 24; pPAFAH confirm: 68

Results for O=C(c1ccccc1NS(=O)(=O)c1ccc([N+](=O)[O-])cc1[N+](=O)[O-])N1O[C@@H]2C=C[C@H]1C2 ?
PAFAH2 inh: inactive; pPAFAH FP inh: inactive; PAFAH1B2 inh: inactive; PAFAH1B3 inh: inactive

Results for N=C1CCC(=N)c2c1c(O)c1ccccc1c2O ?
PAFAH2 inh: 69.1; pPAFAH FP inh: 63.5; Fam108B counter: 39.2; PME-1 inh: 63.8; PAFAH1B2 inh: 39.3; PAFAH1B3 inh: 44.3; Fam108b inh conf: inactive; pPAFAH confirm: 41.0

Results for O=C(Nc1cccc([N+](=O)[O-])c1)c1ccc2c(c1)C(=O)N(c1ccccn1)C2=O ?
PAFAH2 inh: inactive; pPAFAH FP inh: inactive; Fam108B counter: inactive; PME-1 inh: inactive; PAFAH1B2 inh: inactive; PAFAH1B3 inh: inactive

What do the screens show for `Cc1ccc(OCC(=O)N2CCCCC2C)c([N+](=O)[O-])n1` (configuration not stated)?
PAFAH2 inh: inactive; pPAFAH FP inh: inactive; PAFAH1B2 inh: inactive; PAFAH1B3 inh: inactive

Results for CCNC(=O)c1c(O)c2c([nH]c1=O)CCCC2 ?
PAFAH2 inh: inactive; pPAFAH FP inh: inactive; Fam108B counter: inactive; PME-1 inh: inactive; PAFAH1B2 inh: inactive; PAFAH1B3 inh: inactive

What do the screens show for `O=C(O)c1cccc(-c2ccc(/C=N/Nc3ccc([N+](=O)[O-])cc3)o2)c1`?
PAFAH2 inh: inactive; pPAFAH FP inh: 42; Fam108B counter: 23; PME-1 inh: 33; PAFAH1B2 inh: inactive; PAFAH1B3 inh: inactive; Fam108b inh conf: 20; pPAFAH confirm: 28

What do the screens show for `Cn1c(=O)c(Nc2ccc(O)cc2)c2c3c(cccc31)C(=O)c1ccccc1-2`?
PAFAH2 inh: inactive; pPAFAH FP inh: 41; Fam108B counter: 23; PME-1 inh: 36; PAFAH1B2 inh: inactive; PAFAH1B3 inh: inactive; Fam108b inh conf: 22; pPAFAH confirm: 40

How did COc1ccc2c(c1)cc(C(=O)N/N=C/c1c(O)c(C(=O)O)cc3ccccc13)n2C do in these assays?
PAFAH2 inh: 39; pPAFAH FP inh: 59; Fam108B counter: 43; PME-1 inh: 49; PAFAH1B2 inh: inactive; PAFAH1B3 inh: 29; Fam108b inh conf: inactive; pPAFAH confirm: 84

Results for CN(C)C(CNC(=O)c1cccc(S(=O)(=O)N2CC3(C)CC2CC(C)(C)C3)c1)c1ccco1 (configuration not stated) ?
PAFAH2 inh: inactive; pPAFAH FP inh: inactive; Fam108B counter: inactive; PME-1 inh: inactive; PAFAH1B2 inh: inactive; PAFAH1B3 inh: inactive

How did Cc1nc2sc(-c3ccccc3)cc2c(=O)[nH]1 do in these assays?
PAFAH2 inh: inactive; pPAFAH FP inh: inactive; Fam108B counter: inactive; PME-1 inh: inactive; PAFAH1B2 inh: inactive; PAFAH1B3 inh: inactive

How did O=C(O)c1ccc(N/N=C/c2ccc(-c3cc(Cl)ccc3Cl)o2)cc1 do in these assays?
PAFAH2 inh: inactive; pPAFAH FP inh: 37; Fam108B counter: 22; PME-1 inh: inactive; PAFAH1B2 inh: inactive; PAFAH1B3 inh: inactive; Fam108b inh conf: inactive; pPAFAH confirm: 56

Screens: PubChem, The Scripps Research Institute Molecular Screening Center
